Results filed as inconclusive are left out. Activity calls are given as the source filed them. Calls come from the whole dose curve; as a rule, active = well fitted inhibition curve with a large enough effect; inconclusive = small, poorly fitted or top-dose-only effect; inactive = flat fitted curve, though single readings scatter.
Columns and labels:
Experiment in all cases: qHTS profiling for inhibitors of Plasmodium falciparum proliferation (AID 504749); note: nearly all actives have a fitted effect of over 60% in size
Details in all cases: P. falciparum in erythrocytes, SYBR Green DNA, 72 h; series mostly up to 28.7 µM
CP194 = tested on: CP194
How it was run: (§1)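 Three-day growth assay of blood-stage parasites in erythrocytes (0.3% parasitemia, 2.5% hematocrit) at 37 C, 5% CO2, quantified by SYBR Green DNA staining after overnight detergent lysis.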

CP201 = tested on: CP201
How it was run: as §1

CP203 = tested on: CP203
How it was run: as §1

CP211 = tested on: CP211
How it was run: as §1

CP215 = tested on: CP215
How it was run: as §1

CP217 = tested on: CP217
How it was run: as §1

CP237 = tested on: CP237
How it was run: as §1

CP238 = tested on: CP238
How it was run: as §1

CP247 = tested on: CP247
How it was run: as §1

CP250 = tested on: CP250
How it was run: as §1

CP252 = tested on: CP252
How it was run: as §1

CP256 = tested on: CP256
How it was run: as §1

CP260 = tested on: CP260
How it was run: as §1

CP262 = tested on: CP262
How it was run: as §1

CP265 = tested on: CP265
How it was run: as §1

CP266 = tested on: CP266
How it was run: as §1

CP268 = tested on: CP268
How it was run: as §1

CP286 = tested on: CP286
How it was run: as §1

CP291 = tested on: CP291
How it was run: as §1

CP269 = tested on: CP269
How it was run: as §1

Measured: Potency

CCCCCCCCCCC(CO)CCCCCCCC (configuration not stated)
not listed: CP269
inactive: all other assays above

OCC(O)CS (configuration not stated)
inactive: all assays above

NNC(=O)CP(=O)(c1ccccc1)c1ccccc1
inactive: all assays above

O=C(O)COC(=O)Cc1ccccc1Nc1c(Cl)cccc1Cl
inactive: all assays above

CCCOC(=O)c1ccc(N)cc1
inactive: all assays above

CC(CSC(=O)c1ccccc1)C(=O)N1C[C@@H](Sc2ccccc2)C[C@H]1C(=O)O (some centres not stated)
inactive: all assays above

C[C@@H]1CCC[C@H](C)N1
inactive: all assays above

Cc1ccc(C(C)C)c(O)c1
inactive: all assays above

COc1cc(O)cc(O)c1
inactive: all assays above

COc1ccccc1OC(=O)Oc1ccccc1OC
inactive: all assays above

NC(N)=NS(=O)(=O)c1ccc(N)cc1
inactive: all assays above

CC(=O)Nc1cccc(O)c1
inactive: all assays above

NS(=O)(=O)c1cc2c(cc1C(F)(F)F)NCNS2(=O)=O
inactive: all assays above

O=C1CC[C@@H](C(=O)O)N1
inactive: all assays above

CC(=O)SC[C@@H](Cc1ccccc1)C(=O)NCC(=O)OCc1ccccc1
inactive: all assays above

CC(C(=O)O)c1ccc2c(c1)Cc1cccnc1O2 (configuration not stated)
inactive: all assays above

CCCCOC(=O)c1ccc(N)cc1
inactive: all assays above

Cn1c([N+](=O)[O-])cnc1COC(N)=O
not listed: CP268
inactive: all other assays above

CN/C(=C\[N+](=O)[O-])NCCSCc1csc(CN(C)C)n1
not listed: CP266
inactive: all other assays above

Cc1c(NC(C)C)c(=O)n(-c2ccccc2)n1C
not listed: CP266
inactive: all other assays above

Cc1c(N(C)C)c(=O)n(-c2ccccc2)n1C
not listed: CP260 | CP291
inactive: all other assays above

Nc1ncnc(Nc2ccccc2)n1
not listed: CP250 | CP262
inactive: all other assays above

NCc1ccc(S(N)(=O)=O)cc1
not listed: CP260 | CP265
inactive: all other assays above

COc1ccc(C(=O)N2CCN(CC(=O)N3CCOCC3)CC2)cc1
not listed: CP250
inactive: all other assays above

O=C(O)CCCc1ccccc1
not listed: CP260 | CP266
inactive: all other assays above

CC(=O)Nc1ccc(OCCOCCOc2ccc(NC(C)=O)cc2)cc1
not listed: CP247
inactive: all other assays above

NS(=O)(=O)c1ccc(C(=O)O)cc1
not listed: CP262
inactive: all other assays above

CCOc1ccc(C(=O)OCCN(CC)CC)cc1
not listed: CP262
inactive: all other assays above

COc1ccc2cc(CCC(C)=O)ccc2c1
not listed: CP262 | CP266
inactive: all other assays above

Cc1cc(NC(=O)C2=C(O)c3ccccc3S(=O)(=O)N2C)no1
not listed: CP247
inactive: all other assays above

COc1ccc(O)cc1
not listed: CP247
inactive: all other assays above

C[C@@H]1O[C@@H](OC[C@H]2O[C@@H](Oc3c(-c4ccc(O)c(O)c4)oc4cc(O)cc(O)c4c3=O)[C@H](O)[C@@H](O)[C@@H]2O)[C@H](O)[C@H](O)[C@H]1O
not listed: CP266
inactive: all other assays above

CCCCCCCC(=O)OCC(COC(=O)CCCCCCC)OC(=O)CCCCCCC
not listed: CP266
inactive: all other assays above

Cc1ccsc1C(=CCCN1CCC[C@@H](C(=O)O)C1)c1sccc1C
not listed: CP266
inactive: all other assays above

From PubChem BioAssay (NCATS)
